From PubChem
Tau fluor counter = counter-screen for tau fibril formation inhibitors; actives 0.93% (n = 280,000); tau K18 P301L Alexa594 fluorescence, heparin fibrillization; Potency, µM (doses to about 57.7 µM), without a hit: at the highest dose activity change, negative = decrease; note: nearly all actives have a fitted effect of over 55% in size
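Human tau K18 P301L (15 uM unlabeled, 0.24 uM Alexa 594-labeled) in 100 mM sodium acetate pH 7 with 20 uM heparin, 6 hr at 37 C. ThT 30 uM added, 1 hr ambient; Alexa 594 FP and total fluorescence read at 555/632 nm.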
Tau ThT inhib = tau fibrillization inhibition (ThT binding); P10636; recombinant tau K18 P301L (four-repeat tau fragment), heparin-induced fibrillization, ThT fluorescence; Potency, µM (series often up to 57.4 µM), for inactives: at the top dose activity, negative = inhibition, most hits filed as inhibitors; actives 2.1% (n = 270,000); AID 1460; note: nearly all actives have a fitted effect of over 55% in size
Target sequence (P10636 561-689 P618L limits assumed): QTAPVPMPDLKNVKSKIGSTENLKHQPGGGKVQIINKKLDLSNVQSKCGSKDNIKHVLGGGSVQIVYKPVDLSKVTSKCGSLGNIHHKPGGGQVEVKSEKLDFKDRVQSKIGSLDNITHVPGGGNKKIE
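Tau K18 P301L fragment (15 uM unlabeled plus 0.24 uM Alexa 594-labeled) in 100 mM sodium acetate pH 7 with compound, fibrillization induced by 20 uM heparin for 6 hr at 37 C. Thioflavin T (30 uM) added, fluorescence read after 1 hr (ex 450, em 510 nm).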
Tau fibril FP = inhibitors of human tau fibril formation; K18 P301L tau heparin fibrillization, Alexa594 FP, 6 h; Potency, µM (top dose mostly 57.7 µM), for inactives: top-dose activity, negative = inhibition, most hits filed as inhibitors; actives 0.39% (n = 280,000); AID 1468; note: nearly all actives have a fitted effect of over 55% in size
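Recombinant K18 P301L […], labeled with Alexa 594 at 0.24 uM over 15 uM unlabeled; heparin inducer 20 uM final; 37 C, 6 hr; FP endpoint.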
Sfp inh = blocks B. subtilis Sfp PPTase activity; Biochemical Sfp PPTase activity, qHTS; Potency, µM, for the others: largest response in the series, negative = inhibition, most hits filed as inhibitors; actives 3.5% (n = 310,000);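 note: the enzyme is Sfp with the accession as filed and its product quenches rhodamine fluorescence; 0% = enzyme reaction without inhibitor and -100% = no enzyme wells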
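Sfp 15 nM + cpd, 15 min RT; start w/ rhodamine-CoA 5 uM, BHQ-2-YbbR 12.5 uM (final); 50 mM Hepes pH 7.6, 10 mM MgCl2, 0.01% NP-40, 0.01% BSA; read 525/598 nm at 0 and 30 min.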
VDR inhibitor = blocks the human vitamin D receptor; P11473; VDR-SRC2-3 peptide fluorescence polarization, 2 h; Potency, µM, for inactives: max response, negative = inhibition, hits mostly inhibitors; actives 0.93% (n = 400,000)
Target sequence (P11473 whole entry, looked up): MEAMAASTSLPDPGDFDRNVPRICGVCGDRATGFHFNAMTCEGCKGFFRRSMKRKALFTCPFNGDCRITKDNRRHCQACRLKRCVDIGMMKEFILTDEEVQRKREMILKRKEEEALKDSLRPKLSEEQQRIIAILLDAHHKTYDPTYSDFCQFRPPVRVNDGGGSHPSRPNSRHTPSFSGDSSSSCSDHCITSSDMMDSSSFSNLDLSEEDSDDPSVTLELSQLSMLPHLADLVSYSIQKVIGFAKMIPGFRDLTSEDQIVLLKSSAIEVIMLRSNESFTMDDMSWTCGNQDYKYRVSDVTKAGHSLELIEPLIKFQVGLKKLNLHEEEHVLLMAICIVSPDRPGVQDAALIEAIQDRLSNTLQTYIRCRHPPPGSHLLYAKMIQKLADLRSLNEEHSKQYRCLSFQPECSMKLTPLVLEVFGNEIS
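Fluorescence polarization assay measuring small-molecule disruption of VDR binding to the coregulator peptide SRC2-3. Compounds were pin-transferred (23 nl) into the reagent mix and incubated 2 h at room temperature before reading.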
PLK1 PBD block = PLK1 (human) polo-box domain binding inhibition; actives 2.8% (n = 360,000); Plk1 PBD binding of FITC phosphopeptide, fluorescence polarization; AID 720504; Potency, µM, inactives show max response, negative = inhibition, actives largely listed as inhibitors; note: series mostly up to about 57 µM; nearly all actives have a fitted effect of over 65% in size
* hit, by the source's call; ? = inconclusive; · = no result shown; ! = not confirmed by another sample; [ ] = remark or other dose. Shown are actives, neighbours in structure and some others; about 6% of the full set was active somewhere. Calls come from the whole dose curve; as a rule, active = well fitted curve in the direction sought with a large enough effect; inconclusive = small, poorly fitted or top-dose-only effect, or another doubt; inactive = no such curve, though single readings can be large; an effect the other way counts as inactive or inconclusive. Unless noted, % is set by controls: 0 for no effect and ±100 for the full control effect; potency is the fitted concentration of half-maximal effect.

SMILES | Tau fluor counter | Tau ThT inhib | Tau fibril FP | Sfp inh | VDR inhibitor | PLK1 PBD block
Cc1cc(C(=O)N/N=C/c2cc(Br)cc([N+](=O)[O-])c2O)c2ccccc2n1 | ? | 7.9µM* | ? | -2% | -27% | -1%
CCOC(=O)c1cnc2c(-c3ccccc3)c(C)nn2c1N | -10% | ? | 0% | 13% | 0% | -2%
O=C(/C=C/c1ccc2c(c1)OCO2)c1cccs1 | -4% | ? | 6% | 71µM* | 20µM* | ·
Fc1cccc(-c2csc(-c3ccno3)n2)c1 | -2% | -3% | -3% | ? | -18% | ?
O=C(COc1ccc(Br)cc1)Nc1nnc(-c2cccnc2)s1 | -9% | ? | -13% | -4% | ? | 30µM*
Cc1ccc(-n2sc3cc(F)ccc3c2=O)c(C)c1 | · | · | · | · | · | 3µM*
O=[N+]([O-])c1cc(Cl)ccc1N1CCCC1 | -12% | -17% | -9% | -2% | 4% | -11%
CCN(CC)c1ccc2cc(-c3nc4ccccc4[nH]3)c(=O)oc2c1 | -13% | ? | -3% | 9% | -5% | 27µM*
Cc1ccc(C(=O)CCNc2ccc(F)c(Cl)c2)o1 | -10% | -8% | ? | 9% | 3% | -4%
CC1Cc2ccccc2N1C(=O)CCS(=O)(=O)c1ccc2c(c1)NC(=O)CS2 (stereo not drawn) | · | · | · | 13% | ? | 19µM*
O=C(Cc1ccccn1)c1ccc(Cl)cc1 | · | · | · | · | -9% | -3%
O=S(=O)([O-])CCC[N+]1(CC#Cc2ccccc2)CCCCC1 | 6% | 10% | 3% | 30% | ? | 4.7µM*
COc1ccc(C2=Nc3ccccc3N(C(=O)c3ccc(C(F)(F)F)cc3)C2C(=O)Nc2ccc3c(c2)OCCO3)cc1 (stereo not drawn) | · | · | · | · | · | -10%
COc1cccc(NS(=O)(=O)c2ccc3[nH]cc(C(=O)N4CCCC4)c(=O)c3c2)c1 | -15% | -7% | -9% | · | 4% | ·
O=C(CSc1ccc2c(c1)OCCO2)NCc1ccco1 | -9% | ? | -7% | 35µM* | 3% | ?
CC(=O)Nc1ccc(S(=O)(=O)NNC(=O)COc2ccc(C(C)(C)C)cc2)cc1 | -9% | -12% | -7% | 0% | -8% | 27µM*
COc1ccc(-c2nc3c(c4c2C[C@H](c2ccccc2)OC4)CN(C(=O)Cc2cccs2)CC3)c(C)c1 | 12%[11.6 µM] | 4%[11.5 µM] | 9%[11.6 µM] | -3% | · | ·
O=c1nc(/C=C/c2cccn2-c2ccc([N+](=O)[O-])cc2)cc(C(F)(F)F)[nH]1 | -14% | ? | -4% | ? | -9% | ?
Cc1ccc(NC(=O)CNCCCN2CCOCC2)cc1S(=O)(=O)N1CCCCC1 | -7% | -4% | 3% | 79µM* | 3% | -3%
O=c1c(-c2ccc(Cl)cc2)nc2cnc(Nc3ccccc3)nc2n1C[C@H]1CCCO1 | · | · | · | 18% | -20% | ·
CCCc1cc(C(N)=O)c(NC(=O)C2CCCO2)s1 (stereo not drawn) | -10% | ? | -11% | -80% | -28% | 11µM*
CCOC(=O)C1=C(O)/C(=C\c2ccc(CNS(=O)(=O)c3ccc(Br)cc3)o2)N=C1C | -26% | ? | -8% | ? | -21% | ?
Cc1c(CN(C)C)c2c(n1Cc1ccccc1)C(=O)c1ccc(Br)cc1-2 | ? | 16µM* | 13% | -18% | 18% | -6%
CCC(=O)N1c2ccc(S(=O)(=O)CCC(=O)NCc3ccc4c(c3)OCO4)cc2CC1C (stereo not drawn) | -3% | 6% | 0% | -7% | ? | 24µM*
C[C@H]1O[C@@H](O[C@H]2CC[C@@]3(C)C(CC[C@]4(C)C3C=C[C@]35OC[C@@]6(CCC(C)(C)C[C@H]63)[C@@H](O)C[C@]54C)[C@]2(C)CO)[C@H](O)[C@@H](O[C@@H]2O[C@H](CO)[C@@H](O)[C@H](O)[C@H]2O)[C@H]1O (stereo partly drawn) | · | · | · | · | -15% | -13%
SMILES | Tau fluor counter | Tau ThT inhib | Tau fibril FP | Sfp inh | VDR inhibitor | PLK1 PBD block
CC1(C)CC(=O)C(=CN2CCOCC2)C(=O)C1 | -24% | 16µM* | ? | -30% | 0% | -17%
O=C(/C=C/c1ccco1)Nc1ccc(N2CCCC2)cc1 | -21% | 2.2µM* | 9% | 1% | 6% | -4%
COc1ccc(N=N/C(=C\O)C(=O)c2cccs2)cc1 | ? | 13µM* | 4% | -10% | -8% | -14%
CC(C)c1csc(CN2CCC(N3CCC(C(=O)N4CCOCC4)CC3)CC2)n1 | -7% | -7% | -2% | 9% | -7% | -17%
N#CCCSc1ccccc1NC(=O)c1ccc(S(=O)(=O)N2CCCC2)cc1 | -13% | -12% | -11% | 5.6µM* | · | ·
O=C(CN1CCCN(Cc2ccccc2Cl)S1(=O)=O)Nc1ccc2c(c1)OCCO2 | -21% | -1% | 6% | · | 3% | ·
N#Cc1c(Cl)nsc1NN | 2.5µM*[quencher] | 7.9µM* | ? | 40µM* | -4% | 30µM*
COc1ccc(NC(=O)N/C=C/c2ccco2)cc1 | -28% | ? | -14% | 50µM* | 9% | ?
CC(C)(C)c1cc[n+](/C(C(=S)NC2CC2)=C(/[O-])c2ccc(Cl)s2)cc1 | -18% | ? | -2% | 56µM* | ? | -19%
Cc1ccc(C)c(N=Nc2nc3ccccc3n2C)c1 | ? | 5.6µM* | -1% | -14% | -7% | -9%
COc1cc(C(=O)Oc2c(OC)cc(C(=S)N3CCOCC3)cc2OC)cc(OC)c1OC | · | · | · | 9% | -1% | -1%
O=C(CCSCc1cccc(Cl)c1)NCc1ccccc1Cl | -25% | -12% | -5% | · | 11% | ·
COc1ccc2c(c1)OCC1=C2CCC2(C)C(=O)CC=C12 (stereo not drawn) | ? | 20µM* | ? | 20µM* | · | ·
O=C(CSc1ccc(F)cc1)NC(=O)c1ccccc1 | · | · | · | · | · | -1%
CC(C)C[C@H](NC(=O)c1ccc(NCc2cnc[nH]2)cc1-c1cccc2ccccc12)C(=O)O | · | · | · | 12% | 0% | ·
CC(C)(C)n1nnnc1C(c1ccncc1)N(Cc1ccccc1)Cc1ccco1 (stereo not drawn) | -1% | -13% | 0% | 50µM* | -20% | -8%
Cc1cccc(N=Nc2cnc(N)s2)c1 | ? | 5µM* | 5% | 2% | ? | ?
COc1cccc(NC(=O)Cn2c(=O)oc3ccccc32)c1 | 0% | -14% | -4% | 13% | 23% | -2%
CCc1ccc(-c2nc(CS(=O)CC(=O)NCCN3CCCCCC3)c(C)o2)cc1 (stereo not drawn) | · | · | · | -8% | -7% | -23%
CCCC(C)c1nnc(NC(=O)C2CC(=O)N(CCc3ccc(F)cc3)C2)s1 (stereo not drawn) | · | · | · | 28µM* | ? | 6µM*
COc1ccccc1C1C(C#N)=C(N)Oc2cc(C)n(Cc3ccccn3)c(=O)c21 (stereo not drawn) | -11% | ? | -10% | 50µM* | 16% | -7%
O=C1c2[nH]nc(-c3ccc(Br)cc3)c2C(c2cccc(O)c2)N1c1ccc(Cl)cc1 (stereo not drawn) | ? | 10% | 13µM* | · | -16% | ·
